# Results: PubChem BioAssay (NCATS)
# Values joined by “and” are separate entries in the source; they are usually repeats but may differ in a detail not shown here. Equal values may be shown once. Values without a mark were called inactive. Records with an inconclusive call do not appear. Where a call stands in place of a potency, no number is given. Active and inactive are the calls of the source. Calls come from the whole dose curve; as a rule, active = well fitted curve in the direction sought with a large enough effect; inconclusive = small, poorly fitted or top-dose-only effect, or another doubt; inactive = no such curve, though single readings can be large; an effect the other way counts as inactive or inconclusive.
# Tests used:
# [1] = biological target: Peroxisome proliferator-activated receptor alpha (Homo sapiens) (UniProt Q07869); assay: qHTS assay for small molecule agonists of the peroxisome proliferator-activated receptor alpha (PPARalpha) signaling pathway (AID 651778); details: PathHunter PPARalpha complementation, chemiluminescence, 6 h; stronger effect = higher value
# Peroxisome proliferator-activated receptor alpha (Homo sapiens), sequence (Q07869 whole entry, looked up): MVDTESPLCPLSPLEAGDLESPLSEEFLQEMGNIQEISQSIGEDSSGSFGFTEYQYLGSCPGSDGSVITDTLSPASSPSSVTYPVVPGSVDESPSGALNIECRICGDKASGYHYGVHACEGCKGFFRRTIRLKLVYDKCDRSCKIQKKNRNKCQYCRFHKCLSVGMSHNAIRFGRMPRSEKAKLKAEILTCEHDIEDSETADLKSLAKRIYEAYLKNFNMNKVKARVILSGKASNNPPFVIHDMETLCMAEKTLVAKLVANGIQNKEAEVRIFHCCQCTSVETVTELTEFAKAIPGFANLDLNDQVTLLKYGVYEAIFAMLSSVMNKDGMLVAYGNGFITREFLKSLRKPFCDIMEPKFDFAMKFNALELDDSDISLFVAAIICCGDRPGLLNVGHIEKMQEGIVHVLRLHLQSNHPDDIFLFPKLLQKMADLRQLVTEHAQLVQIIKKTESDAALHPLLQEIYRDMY
# How it was run: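 Cells plated at 2,000/well and held overnight at 37 C, 5% CO2, then compound added by pin tool for 6 hr; after PathHunter detection reagent and 60 min at room temperature, chemiluminescence from enzyme complementation was read.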
# [2] = qHTS for compounds that reverse cellular toxicity of Amyloid beta (A-beta) peptide in yeast: LOPAC Validation Assay (AID 720559); details: yeast expressing A-beta; series mostly up to 46.1 µM
# How it was run: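 Here, A-beta-toxic yeast grow with test compounds at 30 C for 48 hr before optical density at 600 nm is recorded; data are normalized against DMSO and the FeCl3-clioquinol control.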
# [3] = qHTS for Activators of Parkin Expression: LOPAC Validation Assay (NLuc Reporter) (AID 720572); details: Parkin promoter NanoLuc reporter cells, luminescence; series mostly up to 46.1 µM
# How it was run: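 Neuronal line stably carrying a FLuc/NLuc coincidence reporter under the Parkin promoter, seeded 24 h, then dosed in 7-point series for 24 h at 37 C. NLuc luminescence read after FLuc; normalized to DMSO and positive control (100%).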
# [4] = biological target: Nuclear receptor ROR-gamma (Homo sapiens) (UniProt P51449); assay: qHTS assay for small molecule antagonists of the retinoid-related orphan receptor gamma (ROR-gamma) signaling pathway (AID 651802); details: ROR-gamma antagonist cell reporter assay; series mostly up to 92.2 µM;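 note: CHO cells with doxycycline-induced ROR-gamma expression; luciferase reporter luminescence driven by ROR response element; nearly all actives have a fitted effect of over 60% in size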
# Nuclear receptor ROR-gamma (Homo sapiens), sequence (P51449 whole entry, looked up): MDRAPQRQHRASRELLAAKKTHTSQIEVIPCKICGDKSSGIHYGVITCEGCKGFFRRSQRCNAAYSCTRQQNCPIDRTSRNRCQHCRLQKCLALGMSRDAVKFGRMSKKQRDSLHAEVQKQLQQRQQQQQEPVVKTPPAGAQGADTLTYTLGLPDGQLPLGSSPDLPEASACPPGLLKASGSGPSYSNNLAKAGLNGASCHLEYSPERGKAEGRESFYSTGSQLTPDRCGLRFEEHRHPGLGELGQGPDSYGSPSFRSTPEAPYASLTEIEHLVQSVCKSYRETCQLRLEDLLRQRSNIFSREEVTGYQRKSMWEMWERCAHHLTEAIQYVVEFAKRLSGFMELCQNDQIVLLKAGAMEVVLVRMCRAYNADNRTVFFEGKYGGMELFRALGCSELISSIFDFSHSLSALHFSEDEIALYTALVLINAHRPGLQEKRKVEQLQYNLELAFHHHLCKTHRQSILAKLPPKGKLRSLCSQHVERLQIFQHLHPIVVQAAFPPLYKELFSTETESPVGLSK
# How it was run: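 CHO, TET-inducible ROR + RORE-LUC reporter, 1536-well qHTS. Compound pinned, doxycycline added, 16hr 37C/5% CO2. ONE-Glo, 30 min RT, luminescence; signal drop scored as antagonism.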
# [5] = biological target: Arylsulfatase A (Homo sapiens) (UniProt P15289); assay: qHTS screen for enhancers of Arylsulfatase A (ASA1): LOPAC Validation Assay (AID 720538); details: ASA enzyme activity, LOPAC qHTS enhancer assay; series mostly up to 57.5 µM
# Arylsulfatase A (Homo sapiens), sequence (P15289 whole entry, looked up): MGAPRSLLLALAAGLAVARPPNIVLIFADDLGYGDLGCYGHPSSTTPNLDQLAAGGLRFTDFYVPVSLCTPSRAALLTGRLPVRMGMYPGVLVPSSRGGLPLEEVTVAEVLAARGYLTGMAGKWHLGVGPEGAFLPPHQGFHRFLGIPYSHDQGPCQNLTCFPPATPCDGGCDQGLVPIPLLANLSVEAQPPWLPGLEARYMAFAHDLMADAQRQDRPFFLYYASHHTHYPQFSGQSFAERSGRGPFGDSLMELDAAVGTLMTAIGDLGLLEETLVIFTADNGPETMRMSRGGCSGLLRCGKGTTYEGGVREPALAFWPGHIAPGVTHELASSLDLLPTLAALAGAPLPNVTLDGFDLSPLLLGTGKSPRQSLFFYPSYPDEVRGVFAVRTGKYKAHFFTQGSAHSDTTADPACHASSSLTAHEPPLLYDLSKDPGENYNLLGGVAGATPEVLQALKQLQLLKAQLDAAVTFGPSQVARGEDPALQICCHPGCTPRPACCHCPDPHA
# How it was run: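 Cell-based enhancement test: residual ASA activity in SV40-transformed I179S patient fibroblasts is measured by pNCS turnover (0.5mM final, 14h, room temperature) following 48h compound incubation; higher fluorescence indicates activation.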
# [6] = qHTS for Inhibitors of Ubiquitin-specific Protease USP2a Using CHOP2 as the Reporter: K633 Counterscreen (AID 652168); details: No-enzyme DiUb K48 IQF substrate fluorescence interference, kinetic; series mostly up to 57.5 µM
# How it was run: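 Cell-free interference counterscreen without USP2a: compounds pinned into enzyme-free buffer (20 mM Tris pH 8, 2 mM beta-mercaptoethanol, 0.05% Chaps), then DiUb K48-4IQF substrate added (100 nM stock); fluorescence read kinetically, Ex 525/Em 598.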
# [7] = qHTS for Inhibitors of Ubiquitin-specific Protease USP2a Using CHOP2 as the Reporter: Cytotox Assay (AID 652170); details: HCT116 viability, CellTiter-Glo luminescence, 72 h; series mostly up to 46.1 µM; note: nearly all actives have a fitted effect of over 70% in size
# How it was run: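 HCT116 human colon cancer cells, 600 per well in DMEM with 10% FBS, exposed to compounds for 72 hr at 37 deg C. ATP measured by CellTiter-Glo luminescence, normalized to DMSO cells and no-cell background.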
# [8] = biological target: Ubiquitin carboxyl-terminal hydrolase 2 (Homo sapiens) (UniProt O75604); assay: qHTS for Inhibitors of Ubiquitin-specific Protease USP2a Using CHOP2 as the Reporter: K484 Substrate (AID 652173); details: USP2 cleavage of DiUb K48 IQF substrate, fluorescence; series mostly up to 57.5 µM;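 note: cleavage of internally quenched K48 di-ubiquitin substrate measured as rising fluorescence over time; nearly all actives have a fitted effect of over 70% in size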
# Ubiquitin carboxyl-terminal hydrolase 2 (Homo sapiens), sequence (O75604 whole entry, looked up): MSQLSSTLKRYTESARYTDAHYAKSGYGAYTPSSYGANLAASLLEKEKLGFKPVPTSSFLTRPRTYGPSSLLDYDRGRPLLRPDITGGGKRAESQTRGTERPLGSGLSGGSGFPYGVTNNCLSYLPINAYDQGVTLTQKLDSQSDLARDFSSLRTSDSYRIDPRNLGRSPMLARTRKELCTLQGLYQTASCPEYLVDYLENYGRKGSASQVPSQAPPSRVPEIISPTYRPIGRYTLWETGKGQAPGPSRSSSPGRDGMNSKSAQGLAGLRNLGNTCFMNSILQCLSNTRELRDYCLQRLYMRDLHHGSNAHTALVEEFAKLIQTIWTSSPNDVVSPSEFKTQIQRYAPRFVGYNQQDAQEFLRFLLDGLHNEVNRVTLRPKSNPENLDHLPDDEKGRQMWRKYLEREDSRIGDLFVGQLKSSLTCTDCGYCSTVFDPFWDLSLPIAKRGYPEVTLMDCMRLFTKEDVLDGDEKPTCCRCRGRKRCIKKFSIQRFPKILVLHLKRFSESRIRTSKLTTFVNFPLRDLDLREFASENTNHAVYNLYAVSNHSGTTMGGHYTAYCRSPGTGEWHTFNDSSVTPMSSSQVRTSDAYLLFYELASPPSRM
# Description: Homeostasis of cellular proteins is maintained through a combination of synthesis and degradation. The pathway that accounts for the majority of protein degradation is the ubiquitin-proteasomal pathway. Ubiquitin (Ub) is highly conserved in all cells and the generation of a multi-Ub chain typically targets proteins for degradation by the proteasome. However, ubiquitination is highly reversible and dynamic. Deubiquitination, the reverse process, is catalyzed through the action of enzymes referred to as isopeptidases or deubiquitinating enzymes (DUBs). This group of enzymes is collectively responsible for maintaining adequate pools of free ubiquitin and regulating the ubiquitination status of cellular proteins. The class of DUBs referred to as the ubiquitin-specific proteases (USP) family functions endoproteolytically to cleave Ub chains from a wide range of protein substrates. […] Confirmed qHTS active compounds were tested in orthogonal USP2 assays utilizing a di-ubiquitin substrate labeled with a quencher on one ubiquitin and a fluorescent compound on the other, i.e. the substrate has internally quenched fluorescence or IQF (Lifesensors). In the presence of active USP2, the diubiquitin (DiUb) is cleaved and the fluorescence at 598 nm increases. […] Upon inhibition of USP2, the fluorescence signal from cleaved substrate increases less over time than in the absence of an inhibitor. […]
structure (smiles),measurement,setting,value
CN(C)CCC=C1c2ccccc2CCc2ccccc21,max response,[1],-4.24% and -3.42%
same,outcome,[2],inactive
same,Potency,[3],inactive
Cc1cccc(Nc2cc(Cl)nc(SCC(=O)O)n2)c1C,max response,[1],-1.35%
NCCNCCNCCNCCN,max response,[1],-1.59% and -2.29%
same,Potency,[4],inactive
CCCCCCCCCCCCOS(=O)(=O)O,max response,[1],11.8% and 23.9% and 3.99%
same,Potency,[4],inactive
Oc1cccc(O)c1,max response,[1],-10.6%
COc1ccc(Cl)cc1C(=O)NCCc1ccc(S(=O)(=O)NC(=O)NC2CCCCC2)cc1,max response,[1],0.201%
same,Potency,[5],inactive
same,outcome,[2],inactive
Nc1ccc(S(=O)(=O)Nc2nccs2)cc1,max response,[1],-1.3%
same,outcome,[6],inactive
same,outcome,[7],inactive
same,outcome,[8],inactive
CC1=C(/C=C/C(C)=C/C=C/C(C)=C/C(=O)O)C(C)(C)CCC1,max response,[1],-0.0468% and 3.03%
same,Potency,[5],inactive
same,outcome,[2],inactive
same,Potency,[3],inactive
O=C1NS(=O)(=O)c2ccccc21,max response,[1],0.552%
C[C@]12C[C@H](O)[C@H]3[C@@H](CCC4=CC(=O)CC[C@@]43C)[C@@H]1CC[C@@H]2C(=O)CO,max response,[1],-1.77% and -2.82%
same,Potency,[5],inactive
same,outcome,[2],inactive
same,Potency,[3],inactive
NC(=O)c1ncn([C@@H]2O[C@H](CO)[C@@H](O)[C@H]2O)n1,max response,[1],-11%
same,outcome,[2],inactive
same,Potency,[3],inactive
COc1ccccc1O,max response,[1],-1.16% and 0.39% and -4.81%
same,Potency,[4],inactive
